An excerpt weighted towards active compounds, which were near 19% of everything screened.
HT1080NT lethal: qHTS for induction of synthetic lethality in tumor cells producing 2HG: qHTS for the HT-1080-NT fibrosarcoma cell line; hit rate 1.6% among 360,000; AID 686970, 2013; HT-1080-NT fibrosarcoma viability, CellTiter-Glo ATP luminescence, 48 h; Potency, µM (top dose mostly 46.1 µM), for inactives: at the top dose activity, negative = less viability, most hits filed as cytotoxic;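 also: NT is the 2HG producing partner of a matched IDH1 knockdown line; potency is read from the fitted curve at half-maximal effect; 0% = DMSO-treated cells and -100% = media-only wells without cells; nearly all actives have a fitted effect of over 55% in size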
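Viability of the 2HG-overproducing fibrosarcoma line after 48 hours of compound exposure at 37 degrees C was determined by luminescence with CellTiter-Glo, and concentration-effect curves were then fitted and categorized.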
HT1080 IDH1KD tx: qHTS for induction of synthetic lethality in tumor cells producing 2HG: qHTS for the HT-1080-IDH1KD cell line; HT-1080 IDH1 knockdown viability, ATP luminescence, 48 h; Potency, µM (doses to about 46.1 µM), inactives show at the top dose activity, negative = toxicity, most hits filed as cytotoxic; hit rate 2% among 360,000;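 also: potency is read from the fitted curve at half-maximal effect; 0% = DMSO wells and -100% = cell-free medium wells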
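Luminescent ATP read-out (CellTiter-Glo, 10 min at room temperature) after 48 h compound exposure at 37 °C gave viability of IDH1-knockdown HT-1080 cells. Activity was normalised to DMSO and cell-free wells, then fitted as concentration-response curves.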
IL1B secr inh: qHTS for Inhibitors of Inflammasome Signaling: IL-1-beta AlphaLISA Primary Screen; THP-1 LPS/ATP IL-1B secretion, AlphaLISA, 16 h; active compounds read low; hit rate 4.7% among 360,000; activity change, % at 57.5 µM; in the data active = activity change below about -50%; inconclusive = mostly about -30% to -49%
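Secreted IL-1B measured by AlphaLISA bead assay after 16 h compound exposure of THP-1 cells; compounds (final up to 57.5 uM) added 1 h before LPS (250 ng/mL) and ATP (1.25 mM) stimulation; lower signal means less secretion.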
TDP1 cell noCPT: qHTS for Inhibitors of human tyrosyl-DNA phosphodiesterase 1 (TDP1): qHTS in cells in absence of CPT. DT40 Tdp1-/- hTDP1 cells, no CPT, ATP luminescence, 48 h. Potency, µM (series often up to 46.2 µM), for the others: top-dose activity change, negative = growth inhibition, most hits filed as inhibitors. hit rate 15% among 420,000; also: potency is read from the fitted curve at half-maximal effect; nearly all actives have a fitted effect of over 55% in size
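Readout: luminescence from CellTiter-Glo after 30 min in the dark at RT. Cells: DT40 Tdp1-/- with stable hTDP1, 400/well. Exposure: compounds alone, ≥48 hr, 37 °C.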
TDP1 cell CPT: qHTS for Inhibitors of human tyrosyl-DNA phosphodiesterase 1 (TDP1): qHTS in cells in presence of CPT; AID 686979, 2013; Potency, µM (top dose mostly 46.2 µM), inactives show at the top dose activity change, negative = growth inhibition, hits mostly inhibitors; hit rate 12% among 420,000; chicken DT40 Tdp1-/-;hTDP1 cells + 20 nM CPT, ATP luminescence, 48 h; also: potency is read from the fitted curve at half-maximal effect; nearly all actives have a fitted effect of over 55% in size
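Cell growth measured by CellTiter-Glo luminescence after a minimum 48 h, 37 C compound exposure with 20 nM CPT in Tdp1-knockout DT40 cells stably expressing hTDP1, seeded 400/well; qHTS titration format.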
ELG1 DNA repair: qHTS screen for small molecules that inhibit ELG1-dependent DNA repair in human embryonic kidney (HEK293T) cells expressing luciferase-tagged ELG1. HEK293T ELG1-luciferase reporter, luminescence, 16 h; DNA damage induced by 5-fluorouridine. Potency, µM (series often up to 46.1 µM), without a hit: top-dose activity change, negative = inhibition, hits mostly inhibitors. hit rate 2.3% among 330,000; also: potency is read from the fitted curve at half-maximal effect; nearly all actives have a fitted effect of over 55% in size
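Overnight (16 hr) co-exposure of 2,000 cells/well to 5-fluorouridine and compound at 37 °C preceded detection. Luciferase was quantified via ONE-Glo luminescence; loss of signal denotes inhibition.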
Starred values were filed as active, the others as inactive; ? = inconclusive; . = not tested or not shown; ! = not confirmed by another sample; [ ] = another dose, or the depositor's remark. Unless noted, calls follow the shape of the dose curve; as a rule, active = well fitted curve in the direction sought with a large enough effect; inconclusive = small, poorly fitted or top-dose-only effect, or another doubt; inactive = no such curve, though single readings can be large; an effect the other way counts as inactive or inconclusive. Unless noted, % is scaled to controls: 0 for no effect and ±100 for the full control effect.

SMILES | HT1080NT lethal | HT1080 IDH1KD tx | IL1B secr inh | TDP1 cell noCPT | TDP1 cell CPT | ELG1 DNA repair
CCOC(=O)COc1cccc2c(=O)n(CC(=O)NCc3ccc4c(c3)OCO4)ccc12 | 4.6µM* | ? | -5 | 1.8µM* | 1.8µM* | -2%
CC1CCN(C(=O)c2ccc3c(c2)C(=O)c2ccccc2-3)CC1 | 1% | 10% | -7 | ? | ? | .
Clc1ccc(CCNc2ncnc3nc[nH]c23)cc1 | -10% | -19% | 18 | 7.3µM* | 12µM* | ?
O=C(c1cccc(Br)c1)N1CCN(S(=O)(=O)N2CCCCC2)CC1 | -7% | -6% | -17 | -6% | -5% | -6%
COc1cccc(N2CCN(C(=O)Cn3nc(C)n4c(cc5c(OC)cccc54)c3=O)CC2)c1 | . | . | . | -19% | 1% | .
CCOC(=O)C1(C)CCN1C(=O)c1cccc2ccccc12 (stereo not drawn) | -3% | -1% | 10 | ? | ? | .
COc1cccc(C(=O)NCC(c2cccnc2)N2CCN(c3ccccc3OC)CC2)c1 (stereo not drawn) | -1% | -15% | 33 | 23µM* | 21µM* | ?
COc1ccc(Nc2nc(N3CCCCC3)nc(N3CCCCC3)n2)c(OC)c1 | 6%[9.24 µM] | -20% | 39 | -25% | -12% | 2%
NS(=O)(=O)c1ccc(CCNc2ccn3nc(-c4ccc(OCCN5CCOCC5)cc4)cc3n2)cc1 | ? | -15% | -11 | 15µM* | 18µM* | .
OCc1cc(C(O)CNCCCCCCOCCCCc2ccccc2)ccc1O (stereo not drawn) | 16µM* | ? | -25 | 13µM* | 19µM*! | 3%
CCN(CC)C(=O)C1CCCN(C(=O)c2cc(COc3cccc(OC)c3)on2)C1 (stereo not drawn) | 0% | 1% | -9 | -27% | -17% | -4%
Fc1ccc(/C=C2\CCCC3=C2Nc2ncnn2C3c2ccc(F)cc2)cc1 (stereo not drawn) | 7.3µM* | 6.5µM* | -122* | 18µM* | 15µM* | 4.6µM*
N#Cc1ccc(CN2CC3(CCN(C(=O)c4csnn4)CC3)C2)cc1 | . | . | . | -3% | 9% | .
Cc1ccc(-n2nnnc2-c2ccccc2Br)cc1 | 5% | -9% | -5 | -24% | -12% | .
N#Cc1c2ccc(O)cc2n2ccccc12 | -23% | -3% | -52* | 8.2µM* | ? | 4.1µM*
COc1cc2c(cc1NC(=S)Nc1cccc(C)c1)oc1ccccc12 | 10µM* | ? | -3 | ? | ? | 4%
CCNC(=O)C1(C)CCCN(Cc2cccc3ccccc23)C1 (stereo not drawn) | 7% | 3% | -18 | ? | ? | .
COc1ccc(-c2nc(S(=O)(=O)c3ccccc3)c(N3CCOCC3)o2)cc1 | -2% | -3% | 14 | -19% | -9% | -4%
COc1ccc(S(=O)(=O)NC2CC3CCC2C3)cc1 (stereo not drawn) | 2% | 0% | 2 | ? | 0% | -17%
O=C(NCC1CCCCC1)C1(CC2CC(c3ccc(Cl)cc3)=NO2)CCNCC1 (stereo not drawn) | ? | -26% | ? | 18µM* | 23µM* | 30%
Cc1cc2nc(-c3ccc(OCc4ccccc4)cc3)cc(C(F)(F)F)n2n1 | . | . | . | -29% | -26% | .
COc1ccc(C2/C=C\CN(C(=O)C3CC3)[C@H](Cc3ccccc3)C(=O)N2Cc2ccc(F)cc2)cc1 (stereo partly drawn) | ? | ? | 0 | 23µM* | 16µM* | 6%
CC(=O)C1=CCC(c2ccc(C)o2)N(S(=O)(=O)c2ccc(C)cc2)C1 (stereo not drawn) | -1% | -18% | 0 | 18µM* | 16µM* | .
COc1ccc(N2CCN(CCNC(=O)c3ccc4nc5ccccc5c(=O)n4c3)CC2)cc1 | 17% | 13% | 13 | 1% | -26% | ?
CCOC(=O)C1CCN(CC(=O)Nc2cc(S(=O)(=O)N3CCCCC3)ccc2Cl)CC1 | -13% | -12% | -7 | 21µM* | 21µM* | -18%
SMILES | HT1080NT lethal | HT1080 IDH1KD tx | IL1B secr inh | TDP1 cell noCPT | TDP1 cell CPT | ELG1 DNA repair
CCOC(=O)c1cnc(SC2CC(=O)N(c3cccc(OC)c3)C2=O)nc1N (stereo not drawn) | 2% | 1% | 23 | ? | ? | 4%
Cc1ccc(CNC(=O)c2ccc3c(c2)S(=O)(=O)c2ccccc2C3=O)o1 | 0% | 0% | -25 | 16µM* | ? | .
CCSC1=NCCN1C(=O)c1ccc(S(=O)(=O)N(C)C)cc1 | -6% | 1% | 0 | 7% | -18% | -2%
Cc1cccc(C)c1OCc1cc(C(=O)N2CCN(c3ccccc3)CC2C)no1 (stereo not drawn) | -25% | ? | 1 | -53% | -54% | 3%
COc1ccc(Cl)cc1NC(=O)NNC(=O)C(=O)Nc1ccc(F)cc1 | -2% | ? | -6 | 13% | -18% | .
CN(C)c1ccc(N=Nc2ccc(S(N)(=O)=O)cc2)cc1 | -6% | -2% | -24 | -15% | 8% | ?
COc1ccc(NC(=O)CCCN2C(=O)C(c3ccccc3)Oc3cccnc32)c(OC)c1 (stereo not drawn) | -4% | -2% | -12 | 23µM* | 18µM* | -24%
c1ccc(-c2csc3ncnc(NCCCN4CCOCC4)c23)cc1 | -25% | ? | -16 | 13µM* | 12µM* | ?
O=C(NNC(=O)C1CCN(Cc2ccc(Cl)c(Cl)c2)CC1)c1cccs1 | -18% | -15% | 4 | 16µM* | -1% | ?
Cc1nc2ccc(S(=O)(=O)N(CC(=O)Nc3cccc(Cl)c3)Cc3ccccc3)cc2s1 | . | . | . | 16µM* | ? | .
Cc1cc(C)nc(N/N=C/C2=C(N3CCOCC3)C(=C\c3ccc(Cl)cc3)/CC2)n1 | -23% | -23% | -25 | 16µM* | 23µM* | ?
C#CCOCCOCCOCCNc1nc(N2CCN(C(=O)C([C@@H](C)O)n3cc([C@@H](N)CCCCN)nn3)CC2)nc(N2CCN(C(=O)C([C@@H](C)O)n3cc([C@@H](N)CCCCN)nn3)CC2)n1 (stereo partly drawn) | 12% | 25% | 7 | 2% | 13% | 15%
NC1=NC(c2ccccc2C(F)(F)F)N(c2ccc(F)c(Cl)c2)C(N)=N1 (stereo not drawn) | -6% | -13% | 0 | 4.1µM* | 21µM* | -2%
